NPSR antag = antagonists of human neuropeptide S receptor cAMP signaling; Q6W5P4; CHO-NPSR cells, cAMP TR-FRET, antagonist mode; Potency, µM (titrated, usually from 38.3 µM), for the others: top-dose activity change, negative = inhibition, most hits filed as inhibitors; 220,000 tested, 1% active; also: potency is read from the fitted curve at half-maximal effect; % is scaled to controls: 0 for no effect and ±100 for the full control effect; nearly all actives have a fitted effect of over 50% in size
HTT aggregate = mutant huntingtin aggregation inhibition; PC12 HttQ103-GFP aggregates, Acumen cytometry, 40 h; Potency, µM (series often up to 46.1 µM), for inactives: at the top dose activity change, negative = inhibition, hits mostly inhibitors; 220,000 tested, 1.1% active; also: potency is read from the fitted curve at half-maximal effect; % is scaled to controls: 0 for no effect and ±100 for the full control effect; nearly all actives have a fitted effect of over 60% in size
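Read-out: GFP aggregate count by laser scanning cytometer (488 nm excitation, 500-530 nm emission, 1–25 µm objects >6 SD above background). Cells: PC12, inducible HTTex1-Q103-GFP, 100 nM tebufenozide; compounds titrated.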
12-hLO inh = 12-hLO (ALOX12) enzyme inhibition; P18054; purified 12-hLO, xylenol orange hydroperoxide absorbance; Potency, µM (top dose mostly 57.1 µM), inactives show at the highest dose activity change, negative = inhibition, hits mostly inhibitors; 150,000 tested, 0.12% active; AID 1452; also: potency is read from the fitted curve at half-maximal effect; % is scaled to controls: 0 for no effect and ±100 for the full control effect; nearly all actives have a fitted effect of over 55% in size
Target sequence (P18054 whole entry, looked up): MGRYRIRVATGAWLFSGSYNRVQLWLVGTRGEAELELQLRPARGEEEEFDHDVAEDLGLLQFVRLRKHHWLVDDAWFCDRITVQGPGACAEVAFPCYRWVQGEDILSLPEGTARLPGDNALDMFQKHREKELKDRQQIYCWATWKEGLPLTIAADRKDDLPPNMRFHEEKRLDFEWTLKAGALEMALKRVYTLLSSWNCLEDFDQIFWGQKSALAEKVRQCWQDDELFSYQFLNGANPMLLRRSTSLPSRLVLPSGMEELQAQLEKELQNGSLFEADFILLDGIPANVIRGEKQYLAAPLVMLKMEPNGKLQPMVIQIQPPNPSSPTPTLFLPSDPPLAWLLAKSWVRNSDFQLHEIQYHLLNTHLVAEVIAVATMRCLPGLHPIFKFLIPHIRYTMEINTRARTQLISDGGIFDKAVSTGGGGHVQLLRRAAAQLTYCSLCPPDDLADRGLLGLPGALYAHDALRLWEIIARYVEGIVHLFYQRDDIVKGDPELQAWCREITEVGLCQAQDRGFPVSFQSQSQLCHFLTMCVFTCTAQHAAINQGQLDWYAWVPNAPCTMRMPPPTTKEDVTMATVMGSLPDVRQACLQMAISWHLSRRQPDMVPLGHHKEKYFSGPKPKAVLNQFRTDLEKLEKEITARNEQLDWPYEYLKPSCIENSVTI
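Hydroperoxide output read as Fe(III)-xylenol orange absorbance, 573-to-405 nm ratio, after 30 min reaction with 40 uM arachidonic acid. Enzyme: 150 nM purified human 12hLO, 15 min compound preincubation; 25 mM Hepes pH 7.0, room temperature.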
IMPase cell inh = IMPase inhibition in cells. 120,000 tested, under 10 active. AID 901. inhibition (IP1 accumulation), % at 46.1 µM. CHO-M1 cells, IP1 accumulation, HTRF TR-FRET ratio; active = well fitted curve in the direction sought with a large enough effect in the signal ratio, not every such curve was filed as active; inconclusive = small, poorly fitted or top-dose-only effect, or a change in a side signal; inactive = no such curve, though single readings can be large or run the other way; the % refers to the signal ratio;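 also: cells stimulated with carbachol in lithium chloride buffer; plate controls were DMSO basal wells for no effect and reference inhibitor wells for full effect; higher means more IMPase inhibition seen as more IP1 and lower FRET ratio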
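The IP-One HTRF competitive assay in carbachol-stimulated CHO-M1 cells quantifies cellular IP1. Compounds spanned up to 46 uM final, and activity is expressed as AC50 from concentration-response fits of the ratio and donor data.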
HTT ATP protect = Huntington cell model cytoprotection by ATP luminescence; PC12 HTT-Q103 induced, cytoprotection, ATP luminescence, 40 h; Potency, µM (titrated, usually from 56.4 µM), for inactives: cytoprotection (ATP increase), hits mostly activators; 230,000 tested, 0.14% active; also: potency is read from the fitted curve at half-maximal effect; % of control where 0% means no effect; nearly all actives have a fitted effect of over 45% in size
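Stable PC12 Q103-GFP cells in serum-supplemented, phenol red-free DMEM; induction by tebufenozide at 100 nM final; compound dose series; cell viability quantified luminescently from ATP.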
PNC inhibitor = blocks assembly of the perinucleolar compartment; activity change (PNC), negative = inhibition, % at 10 µM; 140,000 tested, 3.1% active; PC3M PTB-GFP, PNC prevalence imaging, 16 h; active compounds read low;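 active = readout at or below -70, meaning at least 70% loss of cells showing the perinucleolar compartment, a nuclear body marking cancer cells; inconclusive = readout between -30 and a set limit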;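 also: plate controls were DMSO wells for no effect and camptothecin positive control wells for full effect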
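Read-out is percentage of cells bearing a perinucleolar compartment, from automated 20x imaging of fixed, Hoechst-stained PC3M PTB-GFP cells. Cells were seeded 4 h, then exposed 16 h to compound (23 nl of library stock) in duplicate plates.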
The depositor's hits bear a star; u = inconclusive; x = no result given; ! = repeats disagree; [ ] = dose if it differs, or a comment. Hits are enriched below; roughly 3.3% of the tested compounds scored in any of these assays. Unless noted, calls follow the shape of the dose curve; as a rule, active = well fitted curve in the direction sought with a large enough effect; inconclusive = small, poorly fitted or top-dose-only effect, or another doubt; inactive = no such curve, though single readings can be large; an effect the other way counts as inactive or inconclusive.

SMILES	NPSR antag	HTT aggregate	12-hLO inh	IMPase cell inh	HTT ATP protect	PNC inhibitor
CCN1/C(=C\C(=S)Nc2ccccc2)Sc2ccccc21	24%	17%[9.22 µM]	x	x	23%[10 µM]	x
Cc1ccc(-n2cc(C(=O)c3cc(Cl)ccc3O)cc(C#N)c2=O)cc1	-25%	13µM*	-4%	x	19%[10 µM]	-17
CN1CCN(S(=O)(=O)c2ccc3c4c(cccc24)C(=O)N3)CC1	-6%[46.1 µM]	-4%	1%	2	-12%	-91*
CC(C)(C)OC(=O)N[C@@H](Cc1ccccc1)c1nnc(S(=O)(=O)Cc2ccccc2)o1	u	u	-18%	10	-125%	14
O=C(Nc1cccc(O)c1)c1ccc(Br)cc1	11%[46.1 µM]	-29%	-5%	-11	-13%	-128*
CC(C)(CO)[C@H](O)C(=O)NCCC(=O)O	x	x	0%[25.6 µM]	-1[20.6 µM]	-4%[40.3 µM]	x
Cc1ccc(-c2cc(-c3ccc(Cl)cc3)c(C#N)c(N)n2)o1	-19%[46.1 µM]	16%	11µM*	2	-8%[0.074 µM]	-23
COc1cccc(C(=O)N2CCCc3ccccc32)c1	-15%[46.1 µM]	-6%	-3%	-3	14%	-85*
O=C(Nc1ccc2nn(-c3ccccc3)nc2c1)c1ccc2c(c1)OCCO2	-9%[46.1 µM]	-20%	-4%	2	-37%	u
O=C(c1csc2ccccc12)N1CCCCCC1	13%[46.1 µM]	u	-5%	5	-30%	3
CCOC(=O)Nc1cccc(C(=O)O)c1	15%	16%	-3%	0	10%[10 µM]	-104*
Cc1sc2nc(CN3CCCC3)nc(Cl)c2c1C	2%	13µM*	-1%	x	18%[10 µM]	4
Cc1ccc(-n2nnnc2-c2cnn(-c3cccc(F)c3)c2C(F)(F)F)cc1	-12%[46.1 µM]	u	-4%	21	6%[10 µM]	-5
O=c1[nH]c2cc3c(cc2cc1C(c1nnnn1Cc1ccccc1)N1CCCc2ccccc21)OCO3 (stereo not drawn)	-30%	3%	0%	-4	-21%[10 µM]	-119*
Cc1cc(C)n2nc(SCc3nnc(SCCCCl)o3)nc2n1	-3%[46.1 µM]	5%	2%	12	-9%	3
CCN=c1scc(-c2ccc(F)cc2)n1/N=C/c1ccccn1	-22%	u	x	x	-80%	x
Clc1cccc(Nc2ncnc3ccc(Br)cc23)c1	0%[46.1 µM]	11µM*	4%	0	-52%	-14
O=c1c(Cc2ccc(Cl)cc2Cl)c(O)ccn1Cc1ccc(Cl)cc1	u	20µM*	-6%	-3	-4%[10 µM]	13
COC(=O)c1ccccc1Sc1c(/C=N/OC(=O)c2ccccc2)c(C(F)(F)F)nn1C	-23%[46.1 µM]	u	0%	8	13%	-19
N#C/C(=C\c1ccc([N+](=O)[O-])o1)c1nc2ccccc2[nH]1	4µM*	-24%[9.22 µM]	2%	7	-23%[10 µM]	10
COc1ccc(-c2[nH]ncc2-c2csc(C)n2)c(O)c1	15%	-21%	-3%	10	1%[10 µM]	-91*
O=C(c1ccco1)N1CCN(CC(O)Cn2c3ccccc3c3ccccc32)CC1 (stereo not drawn)	u	u	-2%	3	-13%[10 µM]	-87*
CCC(=O)OCCNc1cc(Sc2nccn2C)c2nonc2c1[N+](=O)[O-]	u	7.1µM*	1%	2	-96%[10 µM]	u
Cc1csc(NC(=O)c2nc3nc(C)cc(C)n3n2)n1	-16%[46.1 µM]	5%	-1%	-4	-40%	-95*
Cc1cc(Nc2ccc(Cl)cc2)nc(NCc2ccccc2)n1	-29%	u	-8%	x	x	34
SMILES	NPSR antag	HTT aggregate	12-hLO inh	IMPase cell inh	HTT ATP protect	PNC inhibitor
Cc1ccsc1C1NC(=O)c2c(sc3c2CCCC3)N1 (stereo not drawn)	3%[46.1 µM]	28µM*	-5%	-1	21%[10 µM]	4
Cn1c2ccccc2c(=O)c2c(=O)n(Cc3ccco3)c(-c3ccc(Cl)cc3Cl)nc21	u	-7%[9.22 µM]	x	x	4%[10 µM]	x
COc1ccc(CN(C)C2c3ccccc3-c3ccccc32)cc1	-8%[46.1 µM]	-5%	-1%	0	21%[10 µM]	-91*
O=C(CCN1C(=O)c2cccc3cccc(c23)C1=O)Nc1ccon1	57%	-9%[9.22 µM]	x	x	-6%[10 µM]	x
Cc1cccc(C2=N[C@@H](Cc3ccccc3)CO2)c1	x	x	1%[0.00818 µM]	x	-14%[96.6 µM]	x
CCCc1[nH]nc2c1C(c1ccccc1OC)C(C#N)=C(N)O2 (stereo not drawn)	-11%[46.1 µM]	5%	-3%	0	0%[10 µM]	21
O=C(NCCc1ccccc1)c1ccc(Nc2nc3ccccc3n3nnnc23)cc1	x	x	x	1	x	x
CCNC(=O)[C@@H]1CCCN1C(=O)[C@H](CCCN=C(N)N)NC(=O)[C@H](CC(C)C)NC(=O)[C@@H](Cc1c[nH]c2ccccc12)NC(=O)[C@H](Cc1ccc(O)cc1)NC(=O)[C@H](CO)NC(=O)[C@H](Cc1c[nH]c2ccccc12)NC(=O)[C@H](Cc1cnc[nH]1)NC(=O)[C@@H]1CCC(=O)N1	x	7.9µM*	x	x	-99%	x
Cc1ccc(-c2nc3sc(C(N)=O)c(N)c3c3c2CCCC3)cc1	-13%	14%	2%	x	-67%[10 µM]	-27
CC(=O)Nc1ccc(S(=O)(=O)NCc2ccc(C)cc2)cc1	6%[46.1 µM]	-22%	6%	0	-3%	-110*
COc1ccc2c(c1OC)C(=O)N1N=C(c3ccc(Cl)cc3)CC21 (stereo not drawn)	-16%	7%	4%	1	4%[10 µM]	-93*
C/C(CC(=O)Nc1ccc(Cl)c(C(F)(F)F)c1)=N\NC(=O)c1ccccc1O	0%	16µM*	-5%	x	-4%[10 µM]	-23
CCC(C)NC(=O)c1ccccc1NC(=O)c1ccc(CSc2ccccc2)cc1 (stereo not drawn)	u	-11%	-3%	1	9%[10 µM]	0
CCCCN(CCO)CCCC	x	x	-2%	x	-23%	x
CCCOc1ccccc1C1CC(=O)Nc2cc3c(cc21)OCCO3 (stereo not drawn)	u	-6%	-5%	u	-72%[10 µM]	-116*
Cc1cccc2cc(-c3ccccc3)c(-c3ccccc3)c[n+]12	-10%	18µM*	2%	x	x	u
CCCCCCCn1ccc(=N)cc1	0%[46.1 µM]	1.1µM*	3%	7	-54%	10
CCN1/C(=C2\SC(=S)N(Cc3ccccc3)C2=O)Sc2ccccc21	-8%[46.1 µM]	5%	5%	1	27%[10 µM]	u
CCCCc1nnc(NC(=O)CSc2nc(=O)cc(N)n2-c2cccc(C)c2)s1	-4%[46.1 µM]	-21%	2%	1	-18%	-81*
